A selection: hits, their analogues and other compounds. The true share with any hit is near 0.34%.
Vif-A3F inh = Vif-A3F binding inhibition; HeLa A3F-eYFP + Vif (tagged APOBEC3F with the HIV-1 protein that degrades it), YFP fluorescence increase; Potency, µM (top dose mostly 46.1 µM), for the others: top-dose activity, negative = active; 0.2% of 390,000 active; further: potency means the concentration at half of the fitted maximal effect; % of control where 0% means no effect; nearly all actives have a fitted effect of over 65% in size
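HeLa cells stably expressing A3F-eYFP plus Vif, plated and incubated overnight at 37 deg C, then exposed to compounds overnight at 37 deg C. Blocked degradation read as raised yellow fluorescence (Ex 488/Em 500-530).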
Vif-APOBEC3G blk = Vif-A3G binding inhibition. HeLa A3G-eYFP + Vif (tagged APOBEC3G with the HIV-1 protein that degrades it), YFP fluorescence, overnight. Q9HC16. Potency, µM (doses to about 46.1 µM), for inactives: top-dose activity, negative = active, hits mostly inhibitors. AID 602310. 0.076% of 410,000 active; further: potency means the concentration at half of the fitted maximal effect; on the % scale 0 is the no-effect control and ±100 the full control effect; nearly all actives have a fitted effect of over 60% in size
Target sequence (Q9HC16 whole entry, looked up): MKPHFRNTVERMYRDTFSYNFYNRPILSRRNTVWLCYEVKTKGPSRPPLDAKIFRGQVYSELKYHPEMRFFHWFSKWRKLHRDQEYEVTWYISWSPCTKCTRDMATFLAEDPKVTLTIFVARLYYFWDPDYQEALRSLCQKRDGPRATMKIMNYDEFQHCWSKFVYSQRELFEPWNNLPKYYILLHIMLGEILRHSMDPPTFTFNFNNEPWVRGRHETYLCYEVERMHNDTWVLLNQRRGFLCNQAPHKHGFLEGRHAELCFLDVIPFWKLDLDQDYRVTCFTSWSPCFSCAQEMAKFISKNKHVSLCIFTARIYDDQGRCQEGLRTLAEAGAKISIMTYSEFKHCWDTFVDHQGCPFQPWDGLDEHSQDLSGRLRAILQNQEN
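Read-out is eYFP fluorescence (Ex 488/Em 500-530) from Vif-expressing HeLa A3G-eYFP cells; more signal means A3G escaped Vif-mediated degradation. Cells plated overnight, compound pinned in, incubated overnight at 37 deg C.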
Epigenetic reg = regulators of epigenetic silencing causing reporter derepression in mouse cells | murine LDR cells, GFP reporter derepression, 30 h | Potency, µM (series often up to 53.9 µM), for inactives: at the highest dose GFP activation, actives largely listed as activators | 0.2% of 280,000 active | AID 1865; further: potency means the concentration at half of the fitted maximal effect; % of control where 0% means no effect; nearly all actives have a fitted effect of over 60% in size
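Derepression of a silenced CMV-GFP reporter in murine LDR cells is scored by enumerating GFP-positive cells with a laser-scanning microplate cytometer after 30 hours of treatment at 37 C.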
HCC4017 tox = epigenetic modulators: cytotoxicity in HCC4017 lung cancer cells; shares compounds with Epigenetic reg; HCC4017 NSCLC viability, CellTiter-Glo ATP luminescence, 72 h; Potency, µM (titrated, usually from 46.1 µM), for inactives: at the highest dose activity change, negative = cytotoxicity, actives largely listed as cytotoxic; 30% of 45 active; AID 493071
H358 viab = reduces H358 lung cancer cell viability among epigenetic modulators | shares compounds with Epigenetic reg | H358 NSCLC viability, ATP luminescence, 72 h | Potency, µM (series often up to 46.1 µM), inactives show at the highest dose activity change, negative = viability loss, hits mostly cytotoxic | 30% of 45 active | AID 493074
Numbers without * were called inactive; u = inconclusive; x = not tested or not shown; [ ] = dose if it differs, or a comment. The call rests on the fitted dose curve; in most records, active means well fitted curve in the direction sought with a large enough effect; inconclusive means small, poorly fitted or top-dose-only effect, or another doubt; inactive means no such curve, though single readings can be large; an effect the other way counts as inactive or inconclusive.

SMILES	Vif-A3F inh	Vif-APOBEC3G blk	Epigenetic reg	others
CCOC(=O)c1c(N)n(CCCOC(=O)c2ccco2)c2nc3ccccc3nc12	7%	-13%	-1%
COC(=O)[C@@H]1[C@@H](O)[C@@]2(O)c3c(OC)cc(OC)cc3O[C@@]2(c2ccc(OC)cc2)[C@H]1c1ccccc1	x	x	3.5µM*
[Hg+][c]1ccccc1	x	-14%	x
ClCCN(CCCl)/C(=C\c1ccccc1)c1ccnc2ccccc12	x	-4%	x
Cn1c(O)c(/C=N/NC(=O)c2ccncc2)c(=O)n(C)c1=S	-9%	-18%	-1%
Oc1cccc2cccnc12	x	u	4µM*
Cc1ccc(N2C(=O)NC(=O)/C(=C\C=C\c3ccco3)C2=O)cc1C	22µM*	u	1%
CN(C(=O)Cc1ccc(Cl)c(Cl)c1)C(CN1CCCC1)c1cccc(N=C=S)c1 (configuration not stated)	x	x	1%
CN1CSC(=S)N(C)C1	-8%	1%	8.9µM*	HCC4017 tox=u;H358 viab=u
COc1ccc(CNC(=O)Cn2c(=O)nc(-c3ccccc3F)c3cc(Cl)ccc32)cc1	4%	10%	u
CC1OC(O[C@H]2C[C@@H](O)[C@]3(CO)[C@H]4[C@H](O)C[C@]5(C)[C@@H](C6=CC(=O)OC6)CC[C@]5(O)[C@@H]4CC[C@]3(O)C2)C(O)C(O)C1O (some centres not stated)	x	-1%	x
O=C1NC(=O)N(c2ccc3c(c2)OCO3)C(=O)/C1=C/c1ccsc1	-7%	-2%	0%
Cc1ccc(N2C(=O)NC(=O)/C(=C\C=C\c3ccco3)C2=O)cc1	-15%	u	0%
CCCCCn1c(NC(=O)c2ccco2)c(C(=O)OCC)c2nc3ccccc3nc21	u	11µM*	5%
CCn1c(O)c(/C=N/NC(=O)c2ccncc2)c(=O)n(CC)c1=S	7.9µM*	u	1%
CCn1ccnc1CN1CCCC(C(=O)c2ccc(OC)cc2OC)C1 (configuration not stated)	-14%	-6%	3%
COCCCNC(=O)c1c(NC(=O)c2ccco2)n(Cc2ccccc2)c2nc3ccccc3nc12	x	u	-1%
COC(=O)C1C(c2ccccc2)C2C(=O)c3c(OC)cc(OC)cc3O[C@@]12c1ccc(OC)cc1 (some centres not stated)	x	x	1%[10.1 µM]
CN(C(=O)Oc1cccc2cccnc12)c1ccccc1	6%	0%	1%
Cc1oc2ccc(O)c(CN3CCCCCC3)c2c1C(=O)Nc1cccc(Cl)c1C	-3%	5%	u
CC[C@@H]1CN2CCc3cc(OC)c(OC)cc3[C@H]2C[C@@H]1C[C@H]1NCCc2cc(OC)c(OC)cc21	x	x	0%[16.9 µM]
O=[N+]([O-])c1cc(C(F)(F)F)c(Cl)c([N+](=O)[O-])c1Nc1ncc(C(F)(F)F)cc1Cl	x	-17%	x
COCCNC(=O)c1c(NC(=O)c2ccc(Br)o2)n(Cc2ccccc2)c2nc3ccccc3nc12	11µM*	u	u
O=C1NC(=O)N(c2ccc3c(c2)OCO3)C(=O)/C1=C/c1cccs1	-12%	0%	22µM*
Cc1cccc(NC(=O)Oc2ccc(Cl)c3cccnc23)c1	u	1%	x
